Measurements as given in the supplement of paper PMC11732987, “Enantioselective OTUD7B fragment discovery through chemoproteomics screening and high-throughput optimisation” (Communications Chemistry, 2025).

What was measured:
Test in all cases: log2 ratio of Biotin-Ahx-Ub-VS probe labelling (fragment/DMSO); higher = less target engagement (more negative = stronger competition), active = hit call of the paper (q ≤ 0.05, log2 ratio ≤ -1)
Conditions in all cases: compound concentration: 200 uM; treatment time: 3 h
OTUD6B = target: T1, OTUD6B (UniProt Q8N6M0)
T1 sequence (whole entry): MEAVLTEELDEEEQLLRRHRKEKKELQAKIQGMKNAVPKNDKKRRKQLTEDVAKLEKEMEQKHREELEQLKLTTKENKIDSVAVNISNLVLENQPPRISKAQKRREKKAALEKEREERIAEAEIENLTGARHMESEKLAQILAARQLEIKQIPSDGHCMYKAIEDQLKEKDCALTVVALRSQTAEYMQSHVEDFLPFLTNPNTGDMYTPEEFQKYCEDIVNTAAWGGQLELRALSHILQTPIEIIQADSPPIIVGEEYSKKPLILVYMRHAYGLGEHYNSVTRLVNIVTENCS
Summary of the method: (§1)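 Labelled DUBs from HEK293T lysate were NeutrAvidin-enriched, digested with LysC and trypsin, and run by diaPASEF LC-MS/MS. Before that, each 495 µg sample in Tris/CHAPS/IGEPAL buffer with protease inhibitors was treated in triplicate with fragment at 200 µM or vehicle for 3 h, then with Biotin-Ahx-Ub-VS at 0.5 µM final for 1 h. Values are average log2 ratios of fragment over vehicle by unpaired t-test, based on global-median-normalised Spectronaut label-free quantities from proteins with ≥2 unique peptides.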

OTUD7B = target: T2, OTUD7B (UniProt Q6GQQ9)
T2 sequence (whole entry): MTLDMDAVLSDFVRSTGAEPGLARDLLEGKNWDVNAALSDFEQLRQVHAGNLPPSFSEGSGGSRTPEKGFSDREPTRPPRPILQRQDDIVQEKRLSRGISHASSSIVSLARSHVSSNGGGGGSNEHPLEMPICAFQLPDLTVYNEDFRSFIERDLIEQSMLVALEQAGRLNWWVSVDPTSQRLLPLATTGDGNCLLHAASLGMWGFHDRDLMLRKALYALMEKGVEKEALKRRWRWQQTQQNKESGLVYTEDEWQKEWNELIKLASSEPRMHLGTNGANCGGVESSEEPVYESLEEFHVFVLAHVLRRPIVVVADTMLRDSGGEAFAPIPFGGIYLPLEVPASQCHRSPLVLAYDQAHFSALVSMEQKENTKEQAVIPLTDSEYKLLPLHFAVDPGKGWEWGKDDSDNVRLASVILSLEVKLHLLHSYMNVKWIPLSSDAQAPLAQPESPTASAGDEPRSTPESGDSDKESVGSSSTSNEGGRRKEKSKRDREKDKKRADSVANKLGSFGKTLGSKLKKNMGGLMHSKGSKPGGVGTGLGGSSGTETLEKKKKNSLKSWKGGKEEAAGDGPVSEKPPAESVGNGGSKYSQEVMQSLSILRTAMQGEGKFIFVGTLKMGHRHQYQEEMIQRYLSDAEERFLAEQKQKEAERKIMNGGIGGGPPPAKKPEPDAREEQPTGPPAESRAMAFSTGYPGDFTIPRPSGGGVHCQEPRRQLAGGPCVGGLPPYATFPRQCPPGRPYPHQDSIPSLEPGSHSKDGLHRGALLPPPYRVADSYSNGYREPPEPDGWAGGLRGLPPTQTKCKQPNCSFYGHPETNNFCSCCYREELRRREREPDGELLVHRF
Summary of the method: as §1

PRPF8 = PRPF8 (UniProt Q6P2Q9)
Summary of the method: as §1

PSMD7 = target: T3, PSMD7 (UniProt P51665)
T3 sequence (whole entry): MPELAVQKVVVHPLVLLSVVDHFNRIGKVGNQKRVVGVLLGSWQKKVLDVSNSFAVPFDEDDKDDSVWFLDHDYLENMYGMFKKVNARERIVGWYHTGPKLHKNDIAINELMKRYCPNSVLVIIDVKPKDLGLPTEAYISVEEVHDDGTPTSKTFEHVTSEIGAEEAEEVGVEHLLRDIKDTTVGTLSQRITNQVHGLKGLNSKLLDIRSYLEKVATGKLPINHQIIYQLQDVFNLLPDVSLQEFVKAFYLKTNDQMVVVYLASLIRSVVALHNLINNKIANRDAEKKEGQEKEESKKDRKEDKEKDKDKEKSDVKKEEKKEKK
Summary of the method: as §1

UCHL1 = UCHL1 (UniProt P09936)
Summary of the method: as §1

UCHL3 = target: T4, UCHL3 (UniProt P15374)
T4 sequence (whole entry): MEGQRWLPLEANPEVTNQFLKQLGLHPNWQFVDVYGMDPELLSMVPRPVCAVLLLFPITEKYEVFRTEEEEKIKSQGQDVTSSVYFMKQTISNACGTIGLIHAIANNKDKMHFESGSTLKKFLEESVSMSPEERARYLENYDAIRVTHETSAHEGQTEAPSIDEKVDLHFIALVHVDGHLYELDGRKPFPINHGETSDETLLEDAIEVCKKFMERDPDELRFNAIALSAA
Summary of the method: as §1

UCHL5 = target: T5, UCHL5 (UniProt Q9Y5K5)
T5 sequence (whole entry): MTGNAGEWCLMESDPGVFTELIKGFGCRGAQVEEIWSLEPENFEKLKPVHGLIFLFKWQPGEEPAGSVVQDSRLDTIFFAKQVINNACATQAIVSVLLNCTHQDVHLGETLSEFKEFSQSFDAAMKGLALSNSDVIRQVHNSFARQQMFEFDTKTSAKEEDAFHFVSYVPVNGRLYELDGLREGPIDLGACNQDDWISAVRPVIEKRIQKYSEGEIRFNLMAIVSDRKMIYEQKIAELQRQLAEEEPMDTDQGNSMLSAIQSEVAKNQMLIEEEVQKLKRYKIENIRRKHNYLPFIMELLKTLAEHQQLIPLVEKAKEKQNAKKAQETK
Summary of the method: as §1

USP10 = USP10 (UniProt Q14694)
Summary of the method: as §1

USP15 = target: T6, USP15 (UniProt Q9Y4E8)
T6 sequence (whole entry): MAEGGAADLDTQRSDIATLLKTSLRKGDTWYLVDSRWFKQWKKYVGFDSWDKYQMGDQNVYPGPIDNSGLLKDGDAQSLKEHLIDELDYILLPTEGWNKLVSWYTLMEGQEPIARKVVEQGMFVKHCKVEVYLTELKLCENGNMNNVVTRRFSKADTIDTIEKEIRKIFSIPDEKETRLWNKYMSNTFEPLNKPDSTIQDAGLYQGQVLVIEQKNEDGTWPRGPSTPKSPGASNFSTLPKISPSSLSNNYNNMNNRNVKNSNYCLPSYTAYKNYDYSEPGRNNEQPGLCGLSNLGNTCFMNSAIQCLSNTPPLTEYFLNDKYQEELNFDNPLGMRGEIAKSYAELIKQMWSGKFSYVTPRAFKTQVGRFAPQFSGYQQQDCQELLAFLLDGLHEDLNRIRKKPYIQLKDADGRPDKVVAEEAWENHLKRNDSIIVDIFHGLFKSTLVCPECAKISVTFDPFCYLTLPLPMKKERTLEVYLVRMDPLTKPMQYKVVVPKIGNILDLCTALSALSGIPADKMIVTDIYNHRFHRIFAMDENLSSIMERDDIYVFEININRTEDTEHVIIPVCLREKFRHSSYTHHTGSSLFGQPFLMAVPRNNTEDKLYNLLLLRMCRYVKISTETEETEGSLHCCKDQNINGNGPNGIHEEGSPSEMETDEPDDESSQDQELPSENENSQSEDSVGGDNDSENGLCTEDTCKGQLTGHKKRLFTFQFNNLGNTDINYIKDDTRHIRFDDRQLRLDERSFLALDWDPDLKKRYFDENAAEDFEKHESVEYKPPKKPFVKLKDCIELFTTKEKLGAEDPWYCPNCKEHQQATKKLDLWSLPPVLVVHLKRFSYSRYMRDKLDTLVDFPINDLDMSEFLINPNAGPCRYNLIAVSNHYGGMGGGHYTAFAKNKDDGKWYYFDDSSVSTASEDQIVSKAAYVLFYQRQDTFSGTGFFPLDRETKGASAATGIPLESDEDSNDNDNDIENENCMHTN
Summary of the method: as §1

Measured: log2 ratio of Biotin-Ahx-Ub-VS probe labelling

USP10, sequence (Q14694 whole entry): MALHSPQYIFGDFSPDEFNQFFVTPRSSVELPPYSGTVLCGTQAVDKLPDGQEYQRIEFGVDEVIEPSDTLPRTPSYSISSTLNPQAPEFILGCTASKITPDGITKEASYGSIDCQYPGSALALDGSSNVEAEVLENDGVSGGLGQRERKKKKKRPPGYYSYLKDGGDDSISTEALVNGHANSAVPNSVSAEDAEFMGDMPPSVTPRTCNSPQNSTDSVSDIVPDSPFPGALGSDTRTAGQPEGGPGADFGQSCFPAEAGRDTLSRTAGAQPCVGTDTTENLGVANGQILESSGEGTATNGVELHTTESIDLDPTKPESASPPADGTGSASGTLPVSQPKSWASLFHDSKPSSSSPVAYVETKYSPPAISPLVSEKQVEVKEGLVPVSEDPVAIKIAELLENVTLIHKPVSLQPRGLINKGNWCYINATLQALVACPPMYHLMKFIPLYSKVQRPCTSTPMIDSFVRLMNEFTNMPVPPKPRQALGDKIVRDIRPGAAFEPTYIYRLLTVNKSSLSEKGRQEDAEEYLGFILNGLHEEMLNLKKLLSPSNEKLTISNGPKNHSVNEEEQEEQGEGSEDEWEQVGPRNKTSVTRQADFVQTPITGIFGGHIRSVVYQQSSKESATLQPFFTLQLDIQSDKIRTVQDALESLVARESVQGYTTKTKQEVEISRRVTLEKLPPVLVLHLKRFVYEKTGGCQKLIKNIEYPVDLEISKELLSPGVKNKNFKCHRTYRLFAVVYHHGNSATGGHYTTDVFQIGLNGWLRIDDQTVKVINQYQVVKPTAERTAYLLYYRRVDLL
UCHL1, sequence (P09936 whole entry, looked up): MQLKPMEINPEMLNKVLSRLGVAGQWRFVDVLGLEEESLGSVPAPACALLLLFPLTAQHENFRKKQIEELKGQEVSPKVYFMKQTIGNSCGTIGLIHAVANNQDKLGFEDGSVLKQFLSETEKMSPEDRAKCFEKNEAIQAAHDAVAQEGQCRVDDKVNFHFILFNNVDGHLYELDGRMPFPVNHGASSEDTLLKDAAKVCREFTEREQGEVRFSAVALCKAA

O=C(CCl)N1CCCC2CCCCC21 (centres undefined)
active: UCHL1 -1.06
inactive: OTUD6B 0.111 | OTUD7B -0.246 | PRPF8 0.0617 | PSMD7 -0.09 | UCHL3 0.0783 | UCHL5 -0.193 | USP10 -0.167 | USP15 -0.1
